Screening data: PubChem BioAssay, National Center for Advancing Translational Sciences (NCATS)
Only some compounds are listed: those with a hit (about 8.7% of all), similar ones and a draw of the others.
HP1b binding inh: inhibitors of HP1-beta chromodomain binding to methylated histone tails; AlphaScreen HP1-beta / biotin-H3K9me3 peptide binding; actives 0.56% (n = 390,000); Potency, µM (titrated, usually from 114 µM), most hits filed as inhibitors; note: nearly all actives have a fitted effect of over 70% in size
Target sequence (P83916 whole entry, looked up): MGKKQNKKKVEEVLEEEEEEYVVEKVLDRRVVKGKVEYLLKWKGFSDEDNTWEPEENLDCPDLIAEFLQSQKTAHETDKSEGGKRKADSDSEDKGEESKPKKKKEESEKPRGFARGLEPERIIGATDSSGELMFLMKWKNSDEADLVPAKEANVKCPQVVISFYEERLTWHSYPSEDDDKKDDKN
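HP1-beta protein (50 nM final) preincubated 30 min at room temperature with biotinylated H3(1-18)K9me3 peptide (50 nM) in PBS pH 7.4, 0.01% Tween-20, then compound added for 30 min. AlphaScreen streptavidin donor/nickel chelate acceptor beads (10 ug/mL final), 30 min dark, luminescence read.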
BAZ2B inh: BAZ2B (human) inhibition | AID 504333 | Potency, µM (titrated, usually from 114 µM), usual class: inhibitors | AlphaScreen BAZ2B-H3K14Ac peptide displacement | Q9UIF8 | actives 4.4% (n = 360,000); note: nearly all actives have a fitted effect of over 60% in size
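AlphaScreen displacement: compounds (up to 110uM) incubated 30 min at room temperature with a preformed 50 nM BAZ2B/50 nM biotinylated H3K14Ac peptide complex in PBS pH 7.4 with Tween-20. Donor and acceptor beads at 10 ug/mL final added, 20 min light-protected before reading.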
JMJD2A Tudor: JMJD2A Tudor domain (human) inhibition; O75164; AlphaScreen JMJD2A-Tudor / H3K4me3 peptide binding; Potency, µM (top dose mostly 114 µM), usual class: inhibitors; actives 4.4% (n = 390,000); note: nearly all actives have a fitted effect of over 50% in size
Sfp inh: inhibitors of Bacillus subtilis Sfp phosphopantetheinyl transferase. actives 3.5% (n = 310,000). Biochemical Sfp PPTase activity, qHTS. Potency, µM, most hits filed as inhibitors;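 note: the enzyme is Sfp with the accession as filed and its product quenches rhodamine fluorescence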
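Sfp 15 nM + cpd, 15 min RT; start w/ rhodamine-CoA 5 uM, BHQ-2-YbbR 12.5 uM (final); 50 mM Hepes pH 7.6, 10 mM MgCl2, 0.01% NP-40, 0.01% BSA; read 525/598 nm at 0 and 30 min.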
ALOX12 inh: blocks human arachidonate 12S-lipoxygenase; AID 1671190; Potency, µM (series often up to 108 µM), actives largely listed as inhibitors; actives 1.1% (n = 580,000); purified 12hLO, xylenol orange hydroperoxide absorbance
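Purified human 12hLO at 150 nM in 25 mM Hepes, 0.01% Triton X-100, pH 7.0, preincubated 15 min at room temperature with compound. Reaction started with 40 uM arachidonic acid, 30 min at room temperature. Hydroperoxide measured by Fe-xylenol orange, 573/405 nm absorbance ratio.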
G9a block: inhibitors of human histone lysine methyltransferase G9a; Potency, µM (highest dose often 102 µM), hits mostly inhibitors; Q96KQ7; G9a H3K9 monomethylation, AlphaScreen, 2 h; actives 8.8% (n = 350,000); note: nearly all actives have a fitted effect of over 75% in size
Target sequence (Q96KQ7 913-1193 limits assumed): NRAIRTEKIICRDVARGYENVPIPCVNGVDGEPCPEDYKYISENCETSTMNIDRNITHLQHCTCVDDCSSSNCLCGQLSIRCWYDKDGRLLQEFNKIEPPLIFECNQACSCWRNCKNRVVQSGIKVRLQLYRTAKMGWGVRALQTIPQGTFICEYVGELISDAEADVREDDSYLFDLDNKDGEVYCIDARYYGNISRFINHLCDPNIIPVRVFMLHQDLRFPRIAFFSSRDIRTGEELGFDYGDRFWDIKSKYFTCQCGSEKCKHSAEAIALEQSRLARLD
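Using a bead-based AlphaScreen, monomethylated H3K9 product from 2 h room-temperature reactions (G9a 20 nM, peptide 500 nM, SAM 20 uM) was detected with 0.5 ug/mL rabbit anti-H3K9me1 antibody.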
Hits are given with their value; [ ] = remark or other dose. Calls come from the whole dose curve; as a rule, active = well fitted curve in the direction sought with a large enough effect; inconclusive = small, poorly fitted or top-dose-only effect, or another doubt; inactive = no such curve, though single readings can be large; an effect the other way counts as inactive or inconclusive.

How did CCc1nc2ccccc2n1CCCCOc1ccccc1C do in these assays?
HP1b binding inh: inactive; BAZ2B inh: inactive; JMJD2A Tudor: inactive; ALOX12 inh: 39.8µM; G9a block: inactive

How did CCCn1nnnc1NC(=O)c1cccs1 do in these assays?
HP1b binding inh: inconclusive; BAZ2B inh: inconclusive; JMJD2A Tudor: inconclusive; Sfp inh: inactive; ALOX12 inh: inactive; G9a block: 35.5µM

Results for COc1ccccc1-c1cc(C(=O)N(C)C)c2cnn(C)c2n1 ?
ALOX12 inh: inactive[6.33 µM]

How did CCC(C)(C)n1nnnc1C(c1ccc(OC)c(OC)c1)N1CCN(c2ccccc2)CC1 (stereo unspecified) do in these assays?
HP1b binding inh: inactive; BAZ2B inh: inactive; JMJD2A Tudor: inactive; Sfp inh: inactive; ALOX12 inh: inactive; G9a block: inactive[12.7 µM]

Results for COC(=O)C1=C(C)NC(=S)NC1c1ccc(-c2cccc(Cl)c2)o1 (stereo unspecified) ?
HP1b binding inh: inactive; BAZ2B inh: inconclusive; JMJD2A Tudor: inactive; Sfp inh: 7.1µM; ALOX12 inh: inactive; G9a block: 10µM

What do the screens show for `FC(F)(F)c1cccc(CSc2nnc(SCc3ccc(Cl)cc3)s2)c1`?
ALOX12 inh: inactive

What do the screens show for `O=C(NC1CCCCC1)c1ccc(-c2ccccc2[N+](=O)[O-])o1`?
HP1b binding inh: inactive; BAZ2B inh: inconclusive; JMJD2A Tudor: inconclusive; Sfp inh: inactive; ALOX12 inh: inactive; G9a block: inconclusive

How did CSc1nc2c(c(=O)[nH]c(=O)n2C)n1Cc1ccccc1Cl do in these assays?
HP1b binding inh: inactive; BAZ2B inh: inactive; JMJD2A Tudor: inactive; Sfp inh: inactive; ALOX12 inh: inactive

Results for CCn1c(SCC(=O)N2CCN(c3ccccc3)CC2)nnc1-c1c[nH]c2ccccc12 ?
HP1b binding inh: inactive; BAZ2B inh: inactive; JMJD2A Tudor: inactive; Sfp inh: inactive; ALOX12 inh: inactive; G9a block: inactive

How did C=CCn1c(SCC(=O)c2ccc(O)c(O)c2)nnc1-c1cccc(C)c1 do in these assays?
HP1b binding inh: inactive; BAZ2B inh: 50µM; JMJD2A Tudor: inconclusive; ALOX12 inh: 8.9µM; G9a block: inconclusive

How did CC(=O)c1c(C)[nH]c(C(=O)NNC(=O)COc2cc(C)cc(C)c2)c1C do in these assays?
HP1b binding inh: inactive; BAZ2B inh: inactive; JMJD2A Tudor: inactive; ALOX12 inh: inactive; G9a block: 50.1µM

How did COc1cc(NC(=S)N2CCN(C)CC2)c(OC)cc1Cl do in these assays?
HP1b binding inh: inactive; BAZ2B inh: inactive; JMJD2A Tudor: inactive; Sfp inh: 28.2µM; ALOX12 inh: inactive; G9a block: 39.8µM

How did Cc1ccc(Cn2ccc(=O)c(OCc3c(Cl)cccc3Cl)c2C)cc1 do in these assays?
HP1b binding inh: inactive; BAZ2B inh: inconclusive; JMJD2A Tudor: inactive; Sfp inh: 18µM; ALOX12 inh: inactive; G9a block: inactive

What do the screens show for `CC(=O)Nc1ccc(S(=O)(=O)[C@H]2CS(=O)(=O)C[C@@H]2N2CCC(C)CC2)cc1`?
ALOX12 inh: inactive

How did O=C(CSc1nc(-c2ccccc2)c(-c2ccccc2)[nH]1)NCc1ccco1 do in these assays?
HP1b binding inh: inactive; BAZ2B inh: inactive; JMJD2A Tudor: 40µM; Sfp inh: inactive; ALOX12 inh: inactive; G9a block: inconclusive

How did CCCc1[nH]n(-c2ccc([N+](=O)[O-])cc2)c(=O)c1C(C)=NCc1ccncc1 do in these assays?
HP1b binding inh: inactive; BAZ2B inh: inactive; JMJD2A Tudor: inconclusive; Sfp inh: inactive; ALOX12 inh: inconclusive; G9a block: 35µM

What do the screens show for `CCOc1cc(CNCc2ccccn2)cc(Cl)c1OCC`?
HP1b binding inh: inactive; BAZ2B inh: 50.1µM; JMJD2A Tudor: 56.2µM; Sfp inh: inactive; ALOX12 inh: inactive

How did Cc1ccc(Nc2nc(-c3c(C)n(C)n(-c4ccccc4)c3=O)c(C)s2)cc1 do in these assays?
HP1b binding inh: inactive; BAZ2B inh: inconclusive; JMJD2A Tudor: inconclusive; Sfp inh: inactive; ALOX12 inh: inactive; G9a block: 50.1µM

What do the screens show for `O=C(O)c1cccc(Cl)n1`?
HP1b binding inh: inactive; BAZ2B inh: inactive; JMJD2A Tudor: inactive[11.4 µM]; Sfp inh: inactive; ALOX12 inh: inactive; G9a block: 39.8µM

Results for O=C1NNC(c2ccccc2)=N/C1=C\c1ccccc1Cl ?
HP1b binding inh: inactive; BAZ2B inh: inactive; JMJD2A Tudor: inactive; Sfp inh: inactive; ALOX12 inh: inactive

Results for CCN(C(=O)c1sc2nc3n(c(=O)c2c1C)CCCCC3)c1ccccc1F ?
HP1b binding inh: inactive; BAZ2B inh: inactive; JMJD2A Tudor: inactive; ALOX12 inh: inactive; G9a block: 8.9µM

What do the screens show for `N#C/C(=N\Nc1ccc(F)cc1)C(=N)N1CCCCC1`?
HP1b binding inh: inactive; BAZ2B inh: inconclusive; JMJD2A Tudor: inactive; Sfp inh: inactive; ALOX12 inh: inconclusive; G9a block: inconclusive

How did CCCc1noc(COc2ccc3c(C)cc(=O)oc3c2)n1 do in these assays?
ALOX12 inh: inactive

Results for CCN1c2cc(C(=O)N3CCN(c4ccc(F)cc4)CC3)ccc2C(=O)N2CCCCC21 (stereo unspecified) ?
ALOX12 inh: inactive

Results for CC(Sc1nnc(N)s1)C(=O)NNC(=O)c1cccc(Cl)c1 (stereo unspecified) ?
HP1b binding inh: inactive; JMJD2A Tudor: inactive; ALOX12 inh: inactive

Results for COc1ccccc1NC(=O)N(Cc1ccco1)Cc1cc2cc(C)cc(C)c2[nH]c1=O ?
HP1b binding inh: inactive; BAZ2B inh: inconclusive; JMJD2A Tudor: inconclusive; Sfp inh: inactive; ALOX12 inh: inactive; G9a block: 44.7µM

Results for CN1[C@@H](CCC(=O)N2CCN(c3ccccc3)CC2)CNC(=O)[C@@H]2[C@H]1CCN2Cc1ccc(F)cc1 ?
ALOX12 inh: inactive

Results for COc1cccc(C2C(C#N)=C(N)N(N(C)C)C3=C2C(=O)CCC3)c1 (stereo unspecified) ?
HP1b binding inh: inactive; BAZ2B inh: inactive; JMJD2A Tudor: inactive; Sfp inh: inactive; ALOX12 inh: inactive; G9a block: inactive

How did Cc1cccc(CNC(=O)c2cc(-c3ccncc3)nc3ccccc23)c1 do in these assays?
ALOX12 inh: inactive

How did Cc1cccc(NC(=O)c2ccc(-c3ccccc3[N+](=O)[O-])o2)c1 do in these assays?
HP1b binding inh: inactive; BAZ2B inh: inconclusive; JMJD2A Tudor: inconclusive; Sfp inh: 50µM; ALOX12 inh: inactive; G9a block: inactive[0.501 µM]

How did COC(=O)C1=C(C)N(c2ccc(OC)c(OC)c2)C(=O)C1 do in these assays?
HP1b binding inh: inactive; BAZ2B inh: inactive; JMJD2A Tudor: inactive; Sfp inh: inactive; ALOX12 inh: inactive; G9a block: 71µM

What do the screens show for `COc1ccc(Nc2oc(COc3ccc(C)cc3)nc2C#N)cc1`?
HP1b binding inh: inactive; BAZ2B inh: inconclusive; JMJD2A Tudor: 89µM; Sfp inh: inactive; ALOX12 inh: inactive; G9a block: inconclusive

Results for O=c1cc(-c2ccc(O)c(O)c2)oc2c1ccc1ccccc12 ?
HP1b binding inh: inactive; BAZ2B inh: inconclusive; JMJD2A Tudor: inactive; ALOX12 inh: 0.355µM; G9a block: inconclusive

Results for COc1ccc(NC(=O)CN(C)C(=O)C2CC(=O)N(CCc3ccc(OC)c(OC)c3)C2)cc1 (stereo unspecified) ?
HP1b binding inh: inactive; JMJD2A Tudor: inactive; ALOX12 inh: inactive
